Hit rate of the full screen: of about 5,500 compounds, about 2,000 (36%) were called active. Inconclusive results (about 18%) are left out. Cut-off read from the data, not from the text of the source: active = normalized growth mostly below about 0.91 (no sharp cut-off); inconclusive = no clear call, values can overlap the other calls; inactive = mostly above about 0.92. The list shows a part of the results.
Assay: chemical genetic growth profiling, strain panel (AID 1159580);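 note: tested at 20 µM; growth read once vehicle control cultures reached saturation at 30 °C; 1 = growth at the plate median or of vehicle wells; lower values mean less growth of the strain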
Details: S. cerevisiae deletion strains, growth OD
[1] = locus YAL040C, strain CLN3, hits give low values
[2] = locus YER002W, strain NOP16, hits give low values
[3] = locus YGR229C, strain SMI1, hits give low values
[4] = locus YMR263W, strain SAP30, hits give low values
[5] = locus YNL128W, strain TEP1, hits give low values
[6] = locus YNL153C, strain GIM3, hits give low values
[7] = locus YNL175C, strain NOP13, hits give low values
[8] = locus YNL197C, strain WHI3, hits give low values
[9] = locus YNL224C, strain SQS1, hits give low values
[10] = locus YOR083W, strain WHI5 (second series), hits give low values
[11] = locus YCL061C, strain MRC1 (second series), hits give low values
[12] = locus YDR363W, strain ESC2, hits give low values
[13] = locus YMR307W, strain GAS1, hits give low values
[14] = locus YPL055C, strain LGE1, hits give low values
[15] = locus YPL241C, strain CIN2, hits give low values

Measured: normalized growth

NC(N)=NCCC[C@H](N)C(=O)O
inactive: [1] 1.09 | [2] 1.01 | locus YGR078C, strain PAC10, hits give low values 0.987 | [3] 0.98 | [4] 1.01 | [5] 0.986 | [6] 1.01 | [7] 0.981 | [8] 0.989 | [9] 0.999 | locus YNL322C, strain KRE1, hits give low values 0.984 | [10] 0.975

CCCCC#Cc1nc(N)c2ncn([C@@H]3O[C@H](C(=O)NCC)[C@@H](O)[C@H]3O)c2n1
inactive: [1] 0.949 | [11] 0.996 | [12] 1 | [2] 1 | [4] 0.996 | [13] 1.01 | [6] 1.19 | [7] 0.98 | [8] 0.982 | [9] 1.01 | [10] 0.982 | [14] 0.991 | [15] 0.994

COc1nc(C)nc(Cl)c1NC1=NCCN1
inactive: locus YAL013W, strain DEP1, hits give low values 1.01 | [1] 0.999 | [11] 0.999 | locus YDR150W, strain NUM1, hits give low values 0.996 | [12] 1.01 | [2] 0.987 | [3] 1.01 | locus YJR075W, strain HOC1, hits give low values 0.99 | [4] 0.998 | [13] 1.01 | [5] 1.01 | [7] 1 | [8] 1 | [9] 1.01 | [10] 1.01 | [14] 0.998 | [15] 0.997

Cc1c(C(=S)Nc2ccccc2)sc2ccccc12
inactive: locus YAR019C, strain CDC15, hits give low values 0.943 | locus YBL105C, strain PKC1, hits give low values 0.958 | locus YBR135W, strain CKS1, hits give low values 0.935 | locus YBR136W, strain MEC1, hits give low values 0.947 | locus YBR160W, strain CDC28, hits give low values 0.948 | locus YDL017W, strain CDC7, hits give low values 0.964 | locus YDL028C, strain MPS1, hits give low values 0.953 | locus YDL101C, strain DUN1, hits give low values 0.961 | locus YDL108W, strain KIN28, hits give low values 0.946 | locus YDL132W, strain cdc53, hits give low values 0.967 | locus YDL214C, strain PRR2, hits give low values 0.881 | locus YDR052C, strain DBF4, hits give low values 0.959 | locus YDR054C, strain cdc34, hits give low values 0.938 | locus YDR226W, strain ADK1, hits give low values 0.941 | locus YDR477W, strain SNF1, hits give low values 0.887 | locus YER123W, strain YCK3, hits give low values 0.882 | locus YER133W, strain GLC7, hits give low values 0.865 | locus YFL009W, strain cdc4, hits give low values 0.943 | locus YFL029C, strain CAK1, hits give low values 0.941 | locus YFR003C, strain YPI1, hits give low values 0.949 | locus YFR019W, strain FAB1, hits give low values 0.948 | locus YFR028C, strain CDC14, hits give low values 0.969 | locus YGR040W, strain KSS1, hits give low values 0.867 | locus YGR052W, strain FMP48, hits give low values 0.968 | locus YGR092W, strain DBF2, hits give low values 0.728 | locus YHR079C, strain IRE1, hits give low values 0.816 | locus YHR082C, strain KSP1, hits give low values 0.863 | locus YHR205W, strain SCH9, hits give low values 0.861 | locus YIL147C, strain SLN1, hits give low values 0.951 | locus YJL095W, strain BCK1, hits give low values 0.886 | locus YJL128C, strain PBS2, hits give low values 0.95 | locus YJL157C, strain FAR1, hits give low values 0.863 | locus YJR016C, strain ILV3, hits give low values 0.946 | locus YJR066W, strain TOR1 (second series), hits give low values 0.818 | locus YJR066W, strain TOR1, hits give low values 0.899 | locus YKL048C, strain ELM1, hits give low values 0.933 | locus YKL067W, strain YNK1, hits give low values 0.884 | locus YKL101W, strain HSL1, hits give low values 0.917 | locus YKL193C, strain SDS22, hits give low values 0.94 | locus YKL203C, strain TOR2, hits give low values 0.925 | locus YLR113W, strain HOG1, hits give low values 0.915 | locus YLR133W, strain CKI1, hits give low values 0.888 | locus YLR403W, strain SFP1, hits give low values 0.81 | locus YML070W, strain DAK1, hits give low values 0.865 | locus YMR001C, strain CDC5, hits give low values 0.938 | locus YMR205C, strain PFK2 (second series), hits give low values 0.879 | locus YMR277W, strain FCP1, hits give low values 0.939 | locus YNL006W, strain LST8, hits give low values 0.951 | locus YNL020C, strain ARK1, hits give low values 0.875 | locus YNL161W, strain CBK1, hits give low values 0.954 | locus YNL183C, strain NPR1, hits give low values 0.863 | locus YNL207W, strain RIO2, hits give low values 0.946 | locus YNL222W, strain SSU72, hits give low values 0.941 | locus YNL307C, strain MCK1 (second series), hits give low values 0.842 | locus YOL078W, strain AVO1, hits give low values 0.934 | locus YOL136C, strain PFK27, hits give low values 0.859 | locus YOR061W, strain CKA2, hits give low values 0.854 | locus YOR119C, strain RIO1, hits give low values 0.965 | locus YOR231W, strain MKK1, hits give low values 0.879 | locus YOR329C, strain SCD5, hits give low values 0.958 | locus YPL031C, strain PHO85, hits give low values 0.862 | locus YPL153C, strain RAD53, hits give low values 0.847 | locus YPL204W, strain HRR25, hits give low values 0.828 | locus YPL209C, strain IPL1, hits give low values 0.95 | locus YPL256C, strain CLN2, hits give low values 0.899 | locus YPR025C, strain CCL1, hits give low values 0.945 | locus YPR106W, strain ISR1, hits give low values 0.951 | locus YPR111W, strain DBF20, hits give low values 0.99 | strain NNK1, hits give low values 0.949 | strain TSCII, hits give low values 0.941
active: locus YHR030C, strain SLT2, hits give low values 0.809

From PubChem BioAssay AID1159580 (chemical genetic matrix, 2015)
